Consider seven compounds from PubChem BioAssay.

Experiment [1] is described as follows: E. coli DRC41 culture turbidity changes, primary screen, E. coli filamentation inducer project, strain DRC41, OD650, 48 h (AID 1152).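 Note: E. coli MC1000 strain DRC41 lacking acrAB efflux pump and sulA.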 As to conditions: E. coli DRC41 (acrAB sulA), higher = more signal, called active from +8 up or from −8 down.
Experiment [2] in a line: small-molecule binders of probe aLefty1, primary screen, biochemical, small-molecule microarray, 635/667 nm fluorescence (AID 1153).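 Note: score merges spot fluorescence with signal-to-noise ratio from the scanned slide images.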 Conditions: higher = more signal.
Experiment [3] is described as follows: PSAC antagonists in infected red cells, primary screen, cell-based, P. falciparum Indochina, OD700, 1 h (AID 1154). Conditions: P. falciparum Indochina infected RBC osmotic lysis, higher = more signal, called active from +8 up or from −8 down.
Experiment [4] can be described thus: PSAC antagonists in infected red cells, primary screen, cell-based, P. falciparum Indochina, OD700, 2 h (AID 1155).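 Note: lysis reports solute entry through the parasite surface anion channel PSAC; channel blockers reduce lysis of infected cells.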 As to conditions: P. falciparum Indochina infected erythrocytes, osmotic lysis OD700; higher = more signal, called active from +8 up or from −8 down.
Experiment [5] in a line: osmotic lysis modulators in infected erythrocytes, primary screen, PSAC antagonist project, cell-based, P. falciparum Indochina, OD700, 3 h (AID 1156). As to conditions: higher = more signal, called active from +8 up or from −8 down.
Experiment [6] in a line: PSAC antagonists in infected red cells, primary screen, cell-based, P. falciparum Indochina, OD700, 18 h (AID 1157). Conditions: P. falciparum Indochina infected erythrocytes, osmotic lysis OD700, 18 h; higher = more signal, called active from +8 up or from −8 down.
A short description of experiment [7]: modulators of S6 phosphorylation in cells, primary screen, cell-based, A549, cytoblot, luminescence, serum-stimulated (AID 1158).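 Note: serum-stimulated A549 lung adenocarcinoma cells; signal is phosphorylated S6 detected by cytoblot immunostaining with HRP secondary.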 Conditions: A549 phospho-S6 cytoblot, 5 h, higher = more signal.
Experiment [8] concerns the target NADPH oxidase 2 (Homo sapiens) (UniProt P04839). As to the kind of experiment: NOX2-dependent H2O2 signal modulators, primary screen, NOX inhibitor project, cell-based, HEK293-NOX2, PMA-stimulated, Amplex Red fluorescence (AID 1159). Note: test concentration not given here. As to conditions: 45 min, higher = more signal, called active from +8 up or from −8 down.
In experiment [9] the target is NADPH oxidase 4 (Homo sapiens) (UniProt Q9NPH5). As to the kind of experiment: NOX4-dependent H2O2 signal modulators, primary screen, NOX inhibitor project, cell-based, HEK293-NOX4, tetracycline-induced, Amplex Red fluorescence (AID 1160). As to conditions: 45 min, higher = more signal, called active from +8 up or from −8 down.
Experiment [10] addresses NADPH oxidase 5 (Homo sapiens) (UniProt Q96PH1). The experiment can be described thus: NOX5-dependent H2O2 signal modulators, primary screen, NOX inhibitor project, cell-based, HEK293-NOX5, Amplex Red fluorescence (AID 1161). Conditions: HEK293-NOX5, ionomycin, 45 min, higher = more signal.
Experiment [11] is described as follows: A549 cell viability effects, profiling panel, calcein-AM fluorescence, 48 h, basal (AID 1162). Note: test concentration not given here. Conditions: higher = more signal.
Experiment [12] in a line: adipocyte viability effects, profiling panel, cell-based, 3T3-L1 adipocytes, calcein-AM fluorescence, 48 h, basal (AID 1163). Note: test concentration not given here. As to conditions: 3T3-L1 adipocytes viability, higher = more signal.
Experiment [13] can be described thus: HepG2 cell viability effects, profiling panel, calcein-AM fluorescence, 48 h, basal (AID 1164). Note: test concentration not given here. Conditions: higher = more signal.
Experiment [14] is described as follows: MM1S cell viability effects, profiling panel, calcein-AM fluorescence, 48 h, basal (AID 1165).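 Note: viability of MM1S multiple myeloma cells under basal unstimulated conditions; test concentration not given here.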 Conditions: higher = more signal.
A short description of experiment [15]: basal RPMI8226 viability, no added stimulus, profiling panel, cell-based, calcein-AM fluorescence, 48 h, PK04 Diversity Set (AID 1166).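 Note: cells grown under basal conditions without added stimulus; test concentration not given here.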 As to conditions: RPMI8226 myeloma viability, higher = more signal.
Experiment [16] in a line: basal HepG2 mitochondrial membrane potential changes, profiling panel, cell-based, JC-1 fluorescence, 24 h, 100 nL compound (AID 1167). Note: test concentration not given here. As to conditions: higher = more signal.
Experiment [17] can be described thus: basal 3T3-L1 adipocyte mitochondrial potential changes, profiling panel, cell-based, JC-1 fluorescence, 3T3-L1 adipocytes, 24 h, 100 nL compound (AID 1168). Note: test concentration not given here. As to conditions: JC-1 mitochondrial fluorescence, higher = more signal, called active from +8 up or from −8 down.
Experiment [18] is described as follows: basal RPMI8226 mitochondrial membrane potential changes, profiling panel, cell-based, JC-1 fluorescence, 24 h, 100 nL compound (AID 1169). Note: test concentration not given here. As to conditions: RPMI8226 myeloma, JC-1 mitochondrial potential fluorescence, higher = more signal.
Experiment [19] can be described thus: basal MM1S mitochondrial membrane potential changes, profiling panel, cell-based, JC-1 fluorescence, 24 h, 100 nL compound (AID 1170). Note: test concentration not given here. As to conditions: higher = more signal.
Experiment [20] is described as follows: A549 lung cancer cell viability effects, profiling panel, resazurin fluorescence, 24 h, PK04 Diversity Set (AID 1171). Note: test concentration not given here. As to conditions: higher = more signal, called active from +8 up or from −8 down. In general terms: Alamar Blue is a resazurin reagent that responds to reducing activity.

Structures are written as SMILES. Calls of active or inactive are those of the source.

Chain of NADPH oxidase 5 (Homo sapiens) (Q96PH1 whole entry, looked up): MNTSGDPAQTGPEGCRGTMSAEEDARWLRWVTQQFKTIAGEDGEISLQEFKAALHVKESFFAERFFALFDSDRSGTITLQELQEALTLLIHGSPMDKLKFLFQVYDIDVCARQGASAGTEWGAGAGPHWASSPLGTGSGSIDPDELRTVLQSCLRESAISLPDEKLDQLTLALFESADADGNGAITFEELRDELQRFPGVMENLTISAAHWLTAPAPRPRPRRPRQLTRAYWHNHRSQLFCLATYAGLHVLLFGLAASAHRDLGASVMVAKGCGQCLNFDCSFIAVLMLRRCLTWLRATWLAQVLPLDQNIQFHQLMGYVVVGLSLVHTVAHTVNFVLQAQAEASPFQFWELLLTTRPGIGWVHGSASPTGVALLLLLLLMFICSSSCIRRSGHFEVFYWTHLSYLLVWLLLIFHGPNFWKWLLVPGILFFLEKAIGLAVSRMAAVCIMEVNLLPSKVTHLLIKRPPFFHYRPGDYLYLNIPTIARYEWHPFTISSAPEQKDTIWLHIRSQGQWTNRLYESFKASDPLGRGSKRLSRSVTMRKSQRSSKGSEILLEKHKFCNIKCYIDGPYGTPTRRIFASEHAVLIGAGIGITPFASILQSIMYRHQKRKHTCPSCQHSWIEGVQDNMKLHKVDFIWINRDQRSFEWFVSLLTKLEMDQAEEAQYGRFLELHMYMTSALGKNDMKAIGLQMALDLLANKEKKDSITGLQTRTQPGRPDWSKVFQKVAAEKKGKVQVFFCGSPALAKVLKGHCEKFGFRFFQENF
Chain of NADPH oxidase 2 (Homo sapiens) (P04839 whole entry, looked up): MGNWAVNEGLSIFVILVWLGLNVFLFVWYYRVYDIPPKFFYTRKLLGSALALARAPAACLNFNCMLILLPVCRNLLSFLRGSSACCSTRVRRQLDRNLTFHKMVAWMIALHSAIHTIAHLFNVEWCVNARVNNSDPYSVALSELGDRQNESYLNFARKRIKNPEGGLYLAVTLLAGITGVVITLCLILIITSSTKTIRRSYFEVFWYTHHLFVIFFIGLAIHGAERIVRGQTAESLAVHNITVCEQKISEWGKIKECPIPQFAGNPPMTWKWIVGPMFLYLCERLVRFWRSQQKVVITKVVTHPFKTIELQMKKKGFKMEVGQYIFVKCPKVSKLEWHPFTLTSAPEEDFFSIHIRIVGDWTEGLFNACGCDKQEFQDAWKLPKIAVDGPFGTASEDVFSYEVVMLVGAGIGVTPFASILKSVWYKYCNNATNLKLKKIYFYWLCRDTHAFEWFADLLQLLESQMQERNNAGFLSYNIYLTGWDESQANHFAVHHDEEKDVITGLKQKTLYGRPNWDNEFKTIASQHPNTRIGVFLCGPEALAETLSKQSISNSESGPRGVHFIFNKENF
Chain of NADPH oxidase 4 (Homo sapiens) (Q9NPH5 whole entry, looked up): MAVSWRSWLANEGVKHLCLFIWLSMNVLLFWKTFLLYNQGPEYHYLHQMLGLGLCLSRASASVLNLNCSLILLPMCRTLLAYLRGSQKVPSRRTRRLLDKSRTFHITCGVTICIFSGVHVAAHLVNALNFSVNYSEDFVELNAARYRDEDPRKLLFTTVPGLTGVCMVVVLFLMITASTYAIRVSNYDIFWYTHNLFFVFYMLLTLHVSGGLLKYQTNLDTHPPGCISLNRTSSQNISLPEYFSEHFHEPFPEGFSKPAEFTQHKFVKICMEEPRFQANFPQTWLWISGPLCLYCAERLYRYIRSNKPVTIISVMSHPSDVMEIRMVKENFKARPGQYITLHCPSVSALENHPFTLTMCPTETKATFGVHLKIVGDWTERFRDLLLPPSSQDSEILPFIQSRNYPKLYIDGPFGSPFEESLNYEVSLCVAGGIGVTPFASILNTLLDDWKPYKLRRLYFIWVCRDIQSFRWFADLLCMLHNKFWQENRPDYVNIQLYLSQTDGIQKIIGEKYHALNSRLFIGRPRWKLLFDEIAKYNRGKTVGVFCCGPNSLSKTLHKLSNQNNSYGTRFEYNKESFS

Turning to `CCCNC(=O)OC[C@H]1O[C@H](CCON=C(C)CCN2CCc3nc(CC)c(CC)cc3C2)C=C[C@@H]1Oc1ccc(OC)cc1`, the z-score in experiment [1] was -0.611 (inactive); in [3] it was 8.46 (active); in experiment [4], 1.12 (inactive); in experiment [5], 1.66 (inactive); in experiment [6], 0.539 (inactive); in experiment [7] it was 0.58. For the same compound, the z-score in [8] was -3.19 (inactive); in experiment [9] it was -1.7 (inactive); in experiment [10], -3.32; in experiment [11] it was -0.142; in experiment [12], 0.73; in [13], -0.304. Further, the z-score is -2.95 in experiment [14]; -3.14 in experiment [15]; 4.22 in [16]; -1.48 (inactive) in experiment [17]; -0.0505 in experiment [18]; 0.598 in [19]. The z-score in experiment [20] was -0.245 (inactive). This compound returned a composite z-score in [2] of -0.0949.

Take `COc1ccc(COC(=O)NN=C2C[C@@H](O)[C@@H](O)[C@@H]3[C@@H]4C(=O)N(C5CCCCC5)C(=O)[C@@H]4CC[C@H]23)cc1`: the z-score in [1] is -1.01 (inactive); in experiment [3] it was 9.99 (active); in experiment [4] it was 1.51 (inactive); in experiment [5], 0.103 (inactive); in experiment [6] it was 0.549 (inactive); in experiment [7] it was 0.173. For the same compound, the z-score was -0.248 (inactive) in experiment [8]; 0.507 (inactive) in experiment [9]; -0.712 in [10]; -0.574 in experiment [11]; -1.09 in [12]; -0.543 in experiment [13]. Besides, the z-score in experiment [14] is -1.15; in [15], -0.733; in experiment [16], -0.895; in [17], -1.69 (inactive); in [18] it was 0.249; in [19] it was -0.244. For the same compound, the z-score in experiment [20] is 0.0299 (inactive). In experiment [2], the composite z-score was -0.0611.

Consider `O=C(NN=C1C[C@@H](O)[C@@H](O)[C@@H]2[C@@H]3C(=O)N(C4CCCCC4)C(=O)[C@@H]3CC[C@@H]12)OCc1ccccc1`, for which the z-score in experiment [1] is 0.536 (inactive); in [3], 4.15 (inactive); in experiment [4], 0.586 (inactive); in experiment [5] it was 0.228 (inactive); in experiment [6], 0.229 (inactive); in experiment [7], -0.146. For the same compound, the z-score in experiment [8] is -0.457 (inactive); in experiment [9], -0.223 (inactive); in [10], 0.118; in [11], 0.225; in experiment [12], 0.487; in experiment [13], 0.621. For the same compound, the z-score in experiment [14] is 0.495; in experiment [15], -0.697; in experiment [16] it was -0.502; in experiment [17], -0.247 (inactive); in [18], -0.369; in experiment [19], -0.309. Further, the z-score in experiment [20] was -0.24 (inactive). Also, the composite z-score in experiment [2] was -0.407.

`C=CC[C@@H]1C=C[C@H](ON=C[C@@H](C)[C@H](OCc2ccccc2)C(C)C)[C@@H](CO)O1`: the z-score in experiment [1] was -0.144 (inactive); in [3] it was 1.64 (inactive); in experiment [4] it was 0.0178 (inactive); in experiment [5], -0.667 (inactive); in experiment [6] it was 0.197 (inactive); in experiment [7], -0.544. Moreover, the z-score was -0.55 (inactive) in [8]; -0.301 (inactive) in experiment [9]; -1.48 in [10]; -0.475 in experiment [11]; -0.162 in [12]; -0.746 in experiment [13]. Also, the z-score in [14] was -1.55; in experiment [15] it was -0.958; in experiment [16], -1.94; in experiment [17], -0.87 (inactive); in experiment [18], -0.419; in experiment [19] it was -0.874. Moreover, the z-score in experiment [20] is 0.0506 (inactive). For the same compound, the composite z-score in [2] was -0.193.

For the compound `CCOC(=O)CCN1C(=O)[C@H]2[C@H]3[C@H](O)[C@H](O)CC(=NOCC(C)C)[C@H]3CC[C@H]2C1=O`, the z-score in [1] is 0.867 (inactive); in experiment [3] it was 0.0425 (inactive); in experiment [4], -0.153 (inactive); in experiment [5], 0.298 (inactive); in [6], 0.304 (inactive); in [7] it was -0.0487. The z-score in experiment [8] is -0.864 (inactive); in experiment [9], 0.148 (inactive); in experiment [10], 0.444; in experiment [11], 0.0183; in [12], 0.179; in experiment [13], -0.268. In addition, the z-score was 0.324 in experiment [14]; -0.75 in [15]; 0.364 in [16]; 0.295 (inactive) in [17]; -0.324 in experiment [18]; -1.03 in experiment [19]. Also, the z-score in experiment [20] is -0.86 (inactive). The compound also returned a composite z-score in experiment [2] of -0.0519.

Regarding `CC(CCC(=O)OC[C@H]1O[C@H](C#Cc2ccccc2)C=C[C@@H]1Oc1ccc(C)cc1)=NO[C@H](C)c1cn([C@H](CO)Cc2ccccc2)nn1`, the z-score in [1] was -0.757 (inactive); in experiment [3], 14.6 (active); in experiment [4], 2.79 (inactive); in experiment [5], 1.47 (inactive); in experiment [6] it was 1 (inactive); in experiment [7], -1.01. Moreover, the z-score was -1.26 (inactive) in experiment [8]; 0.432 (inactive) in [9]; 0.32 in [10]; 0.122 in experiment [11]; -0.643 in experiment [12]; -0.34 in experiment [13]. Moreover, the z-score in [14] was -3.06; in experiment [15] it was -3.97; in experiment [16], 0.0151; in [17] it was -1.08 (inactive); in experiment [18], -0.712; in [19], -0.547. The z-score in experiment [20] was 0.804 (inactive). In experiment [2], this compound gave a composite z-score of -0.243.

On to `COc1ccc(O[C@H]2C=C[C@@H](c3ccccc3)O[C@@H]2CON=C(C)CCN2CCc3nc(-c4ccccc4)c(-c4ccccc4)cc3C2)cc1`, for which the z-score was -1.59 (inactive) in [1]; 2.48 (inactive) in experiment [3]; 1.25 (inactive) in experiment [4]; 0.855 (inactive) in [5]; 0.71 (inactive) in experiment [6]; -0.0313 in [7]. Further, the z-score in [8] was 0.168 (inactive); in experiment [9] it was 0.00405 (inactive); in experiment [10], -0.434; in experiment [11] it was 0.437; in experiment [12], 0.133; in experiment [13] it was 0.59. Also, the z-score in experiment [14] is -1.65; in experiment [15], -0.439; in experiment [16], 4.95; in experiment [17], -1.39 (inactive); in experiment [18], 0.965; in experiment [19], -0.214. The z-score in experiment [20] is 0.621 (inactive). The composite z-score in [2] was -0.101.
